Source: PubChem BioAssay AID2284354 (EPA ToxCast)
Inconclusive results are not listed. Activity calls are given as the source filed them. How the source made its calls: active means hit-call score of the fitted dose curve at least 0.9, where 1 is the maximum; inconclusive means response in the unintended direction; inactive means score below 0.9.

Target: human Retinoid X Receptor beta (RXRb), RXRB (gene 6257) (UniProt P28702)
Experiment: ATG_hRXRb_EcoTox2: Attagene TRANS-FACTORIAL EcoTox-2 HepG2 Assay for human Retinoid X Receptor beta (RXRb)
Procedure: ATG_EcoTox2 is a cell-based, multiplexed assay created by modifying the existing Attagene TRANS-FACTORIAL system to include a panel of nuclear receptors from some or all the following species: human (Homo sapiens), african clawed frog (Xenopus laevis), rainbow trout (Oncorhynchus mykiss), japanese medaka (Oryzias latipes), and zebrafish (Danio rerio). The ECOTOX2-FACTORIAL format uses HepG2, a human liver cell line, with measurements taken at 24 hours after chemical dosing in a 24-well plate. ATG_hRXRb_EcoTox2 is one of 29 assay components calculated in the ATG_EcoTox2 assay. It is designed to make measurements of mRNA induction, a form of inducible reporter, as detected with fluorescence intensity signals by Reverse transcription polymerase chain reaction (RT-PCR) and Capillary electrophoresis technology.The assay endpoint ATG_hRXRb_EcoTox2 was analyzed in the positive analysis fitting direction relative to DMSO as the negative control and baseline of activity. Using a type of inducible reporter, measures of mRNA for gain-of-signal activity can be used to understand the reporter gene at the transcription factor-level as they relate to the gene RXRb. Furthermore, this assay endpoint can be referred to as a primary readout, because this assay has produced multiple assay endpoints where this one serves a reporter gene function. To generalize the intended target to other relatable targets, this assay endpoint is annotated to the nuclear receptor intended target family, where the subfamily is non-steroidal.
Human liver HepG2 cells are transiently transfected with multiple reporter transcription units (MRTUs) in 6-well plates using FuGene 6 reagent (Roche; 3 ml FuGene/1 mg DNA). The MRTU constructs are regulated by a cis-regulating element (promoter). Each RTU expresses a GAL4-UAS that regulates the transcription of a nearby target reporter gene sequence. A major difference between the CIS and TRANS system is that in CIS activities of endogenous TFs are measured, whereas the TRANS assay evaluates changes in activities of exogenous, chimeric NR-Gal4 proteins. […] At the end of 24 hour incubation, total RNA was isolated using TriZol reagent (Invitrogen). The isolated RNA is then reverse-transcribed using oligo(dT) primer and Mo-MLV reverse transcriptase (Invitrogen) with DNAse I (Ambion) treatment for 30 min. The one-tenth of the produced cDNA was amplified by PCR using Taq DNA polymerase (Invitrogen) and two reporter sequence-specific primers. The PCR products were fluorescently labeled by primer extension with 6-arboxyfluorescein (6-FAM) 5'-labeled reporter sequence-specific primer (2 min at 95 C, 20 s at 68 C and 10 min at 72 C) and these products were digested with 5U of HpaI (New England Biolabs) for 2h at 37 C. The fragments were purified using Qiaquick PCR columns (Qiagen), analyzed on an ABI 3130xL genetic analyzer (Applied Biosystems) with peak positions identified by using a set of X-rhodamine (ROX)-labeled MapMarker1000 molecular weight standards (BioVentures). The raw capillary electrophoresis data was processed using Attagraph software (Attagene).

Sequence of human Retinoid X Receptor beta (RXRb), RXRB (gene 6257) (P28702 whole entry, looked up): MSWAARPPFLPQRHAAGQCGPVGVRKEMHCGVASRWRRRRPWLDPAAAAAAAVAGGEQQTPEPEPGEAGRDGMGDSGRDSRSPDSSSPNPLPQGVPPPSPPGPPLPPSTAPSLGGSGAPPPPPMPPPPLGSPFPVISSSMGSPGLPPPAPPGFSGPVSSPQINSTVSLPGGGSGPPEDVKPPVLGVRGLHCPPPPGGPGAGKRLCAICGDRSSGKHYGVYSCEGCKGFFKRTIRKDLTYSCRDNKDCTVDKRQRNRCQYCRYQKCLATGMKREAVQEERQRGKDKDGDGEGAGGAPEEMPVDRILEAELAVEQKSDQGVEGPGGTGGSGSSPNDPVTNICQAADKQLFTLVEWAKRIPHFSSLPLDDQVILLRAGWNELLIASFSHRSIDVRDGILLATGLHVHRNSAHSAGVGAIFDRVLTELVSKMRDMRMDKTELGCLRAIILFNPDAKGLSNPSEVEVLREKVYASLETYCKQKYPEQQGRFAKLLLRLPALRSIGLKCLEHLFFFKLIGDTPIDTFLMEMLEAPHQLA

Compound | outcome | AC50
CC(C)(Oc1ccc(Cl)cc1)C(=O)O | inactive | 
Cc1ccc(C)c(OCCCC(C)(C)C(=O)O)c1 |  | 18.6 µM (active)
C[C@@H]1C[C@H]2[C@@H]3CCC4=CC(=O)C=C[C@]4(C)[C@@]3(F)[C@@H](O)C[C@]2(C)[C@@]1(O)C(=O)COP(=O)(O)O | inactive | 
C[C@]12C=CC(=O)C=C1CC[C@@H]1[C@@H]2C(=O)C[C@@]2(C)[C@H]1CC[C@]2(O)C(=O)CO | inactive | 
CN(CCOc1ccc(CC2SC(=O)NC2=O)cc1)c1ccccn1 (centres undefined) |  | 13 µM (active)
CC(C)(Oc1ccc(CCNC(=O)c2ccc(Cl)cc2)cc1)C(=O)O | inactive | 
CC(C)(Oc1ccc(C2CC2(Cl)Cl)cc1)C(=O)O (centres undefined) | inactive | 
CC(C)OC(=O)C(C)(C)Oc1ccc(C(=O)c2ccc(Cl)cc2)cc1 | inactive | 
CC(c1cc2ccccc2s1)N(O)C(N)=O (centres undefined) | inactive | 
